Laboratory results: article doi:10.1101/2024.03.05.583629

Columns and labels:
pT7_6His-AlfaTag-HOXD13 = pT7_6His-AlfaTag-HOXD13 (human, UniProt P35453 263-343); experiment: PADIT-seq; conditions: dsDNA, one strand shown
pT7_6His-AlfaTag-ZIF268 = pT7_6His-AlfaTag-ZIF268 (human, UniProt P18146 335-423); experiment: PADIT-seq; conditions: dsDNA, one strand shown

Chain of pT7_6His-AlfaTag-HOXD13 (P35453 263-343): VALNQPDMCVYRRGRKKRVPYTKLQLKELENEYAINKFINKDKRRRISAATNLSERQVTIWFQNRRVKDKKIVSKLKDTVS

Row | Sequence | binding signal (pT7_6His-AlfaTag-HOXD13) | binding signal (pT7_6His-AlfaTag-ZIF268)
1 | CTCGAGGATATCAAGATCTGGCCTCGGCTTTTTACGTGGAACCTCTAGCTAGCCGACTCACTATAGGGATAATCGCCCTGAGCAAAGACC | 2.42 ± 0.0834 log2FC | –
2 | CTCGAGGATATCAAGATCTGGCCTCGGCCTATTAAAAGGAACCTCTAGCTAGCCGACTCACTATAGGGATAATCGCCCTGAGCAAAGACC | 3.05 ± 0.0763 log2FC | –
3 | CTCGAGGATATCAAGATCTGGCCTCGGCGTTTTACTCGGAACCTCTAGCTAGCCGACTCACTATAGGGATAATCGCCCTGAGCAAAGACC | 0.701 ± 0.0889 log2FC | –
4 | CTCGAGGATATCAAGATCTGGCCTCGGCGAGCTAAAAGGAACCTCTAGCTAGCCGACTCACTATAGGGATAATCGCCCTGAGCAAAGACC | -0.842 ± 0.11 log2FC | –
5 | CTCGAGGATATCAAGATCTGGCCTCGGCCCCTGGGCGGGAACCTCTAGCTAGCCGACTCACTATAGGGATAATCGCCCTGAGCAAAGACC | -0.981 ± 0.122 log2FC | –
6 | CTCGAGGATATCAAGATCTGGCCTCGGCGCTCTAAAAGGAACCTCTAGCTAGCCGACTCACTATAGGGATAATCGCCCTGAGCAAAGACC | 0.0795 ± 0.0859 log2FC | –
7 | CTCGAGGATATCAAGATCTGGCCTCGGCCTTTTATTCGGAACCTCTAGCTAGCCGACTCACTATAGGGATAATCGCCCTGAGCAAAGACC | 1.67 ± 0.077 log2FC | –
8 | CTCGAGGATATCAAGATCTGGCCTCGGCATTTTAACTGGAACCTCTAGCTAGCCGACTCACTATAGGGATAATCGCCCTGAGCAAAGACC | 1.48 ± 0.0833 log2FC | –
9 | CTCGAGGATATCAAGATCTGGCCTCGGCCTTTTAAACGGAACCTCTAGCTAGCCGACTCACTATAGGGATAATCGCCCTGAGCAAAGACC | 2.06 ± 0.0696 log2FC | –
10 | CTCGAGGATATCAAGATCTGGCCTCGGCGCGATGGCGGGAACCTCTAGCTAGCCGACTCACTATAGGGATAATCGCCCTGAGCAAAGACC | -0.944 ± 0.133 log2FC | –
11 | CTCGAGGATATCAAGATCTGGCCTCGGCCTTTTATGGGGAACCTCTAGCTAGCCGACTCACTATAGGGATAATCGCCCTGAGCAAAGACC | 3.37 ± 0.0902 log2FC | –
12 | CTCGAGGATATCAAGATCTGGCCTCGGCATTTTAGGAGGAACCTCTAGCTAGCCGACTCACTATAGGGATAATCGCCCTGAGCAAAGACC | 1.62 ± 0.0831 log2FC | –
13 | CTCGAGGATATCAAGATCTGGCCTCGGCAAGATAAAAGGAACCTCTAGCTAGCCGACTCACTATAGGGATAATCGCCCTGAGCAAAGACC | 0.282 ± 0.0917 log2FC | –
14 | CTCGAGGATATCAAGATCTGGCCTCGGCCTTTTATATGGAACCTCTAGCTAGCCGACTCACTATAGGGATAATCGCCCTGAGCAAAGACC | 2.91 ± 0.0779 log2FC | –
15 | CTCGAGGATATCAAGATCTGGCCTCGGCACGATAAAAGGAACCTCTAGCTAGCCGACTCACTATAGGGATAATCGCCCTGAGCAAAGACC | 1.32 ± 0.0937 log2FC | –
16 | CTCGAGGATATCAAGATCTGGCCTCGGCTTTTTACATGGAACCTCTAGCTAGCCGACTCACTATAGGGATAATCGCCCTGAGCAAAGACC | 2.12 ± 0.0858 log2FC | –
17 | CTCGAGGATATCAAGATCTGGCCTCGGCGCTGTAAAAGGAACCTCTAGCTAGCCGACTCACTATAGGGATAATCGCCCTGAGCAAAGACC | 2.11 ± 0.0786 log2FC | –
18 | CTCGAGGATATCAAGATCTGGCCTCGGCCTTTTACCGGGAACCTCTAGCTAGCCGACTCACTATAGGGATAATCGCCCTGAGCAAAGACC | 0.698 ± 0.0877 log2FC | –
19 | CTCGAGGATATCAAGATCTGGCCTCGGCATTTTAGTCGGAACCTCTAGCTAGCCGACTCACTATAGGGATAATCGCCCTGAGCAAAGACC | -0.427 ± 0.127 log2FC | –
20 | CTCGAGGATATCAAGATCTGGCCTCGGCTACGTAAAAGGAACCTCTAGCTAGCCGACTCACTATAGGGATAATCGCCCTGAGCAAAGACC | 0.743 ± 0.0961 log2FC | –
21 | CTCGAGGATATCAAGATCTGGCCTCGGCACAGTAAAAGGAACCTCTAGCTAGCCGACTCACTATAGGGATAATCGCCCTGAGCAAAGACC | 1.94 ± 0.076 log2FC | 0.04 ± 0.0816 log2FC
22 | CTCGAGGATATCAAGATCTGGCCTCGGCTAGTGGGCGGGAACCTCTAGCTAGCCGACTCACTATAGGGATAATCGCCCTGAGCAAAGACC | -0.725 ± 0.112 log2FC | 1.78 ± 0.084 log2FC
23 | CTCGAGGATATCAAGATCTGGCCTCGGCATTTTAGGGGGAACCTCTAGCTAGCCGACTCACTATAGGGATAATCGCCCTGAGCAAAGACC | 1.57 ± 0.105 log2FC | 0.0683 ± 0.108 log2FC
24 | CTCGAGGATATCAAGATCTGGCCTCGGCAGCGTAAAAGGAACCTCTAGCTAGCCGACTCACTATAGGGATAATCGCCCTGAGCAAAGACC | 0.403 ± 0.0993 log2FC | 0.0644 ± 0.094 log2FC
25 | CTCGAGGATATCAAGATCTGGCCTCGGCTCATGGGCGGGAACCTCTAGCTAGCCGACTCACTATAGGGATAATCGCCCTGAGCAAAGACC | -1.04 ± 0.124 log2FC | 0.0784 ± 0.105 log2FC
26 | CTCGAGGATATCAAGATCTGGCCTCGGCAGTTTAAAAGGAACCTCTAGCTAGCCGACTCACTATAGGGATAATCGCCCTGAGCAAAGACC | 2.23 ± 0.0764 log2FC | 0.0518 ± 0.0805 log2FC
